Laboratory results from PubChem BioAssay.
Several values for one entry are separate records, joined by “and”; a condition that tells them apart may be missing. Equal values may be shown once. Results filed as inconclusive are left out. Activity calls are given as the source filed them.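 Rule for the calls, unless noted: active = inhibition above 50%, about 3 SD of the validation set; inactive = the rest.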

Key:
[1] = yeast TOR pathway RPL19A-GFP modulators, primary screen, cell-based, S. cerevisiae, multiplex flow cytometry (AID 1862; in the data active = percent of DMSO control GFP below about 86%;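 note: lower values mimic rapamycin by blocking the RPL19A rise seen in DMSO cells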); conditions: S. cerevisiae RPL19A-GFP strain, flow cytometry fluorescence, 3 h; at 10 µM; stronger effect = lower value
[2] = modulators of MEP2-GFP levels in yeast, primary screen, S. cerevisiae, multiplex flow cytometry (AID 1867;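 active = GFP response, as percent of the DMSO control, above the screen-wide mean plus 3 SD, about 139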;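 note: median GFP channel fluorescence of barcode-gated MEP2-GFP cells measured by flow cytometry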); conditions: S. cerevisiae MEP2-GFP strain, 3 h, at 10 µM, stronger effect = higher value, 100% means same as DMSO wells
[3] = modulators of CIT2-GFP expression in yeast, primary screen, S. cerevisiae, GFP fusion, multiplex flow cytometry (AID 1870;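 active = percent response above a set limit, the screen-wide mean plus 3 SD, cut at about 130% in these data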;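 note: barcoded CIT2-GFP strain pooled with four other GFP strains with rapamycin as positive control; median GFP fluorescence per well over plate mean of DMSO wells so 100% = DMSO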); conditions: 3 h, at 10 µM, stronger effect = higher value
[4] = modulators of LAP4-GFP expression in yeast, primary screen, S. cerevisiae, multiplex flow cytometry (AID 1873;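 active = GFP signal, as percent of the solvent control, above the screen mean plus 3 SD, about 149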); conditions: 3 h, at 10 µM, stronger effect = higher value
[5] = modulators of AGP1-GFP expression in yeast TOR pathway, primary screen, cell-based, multiplex flow cytometry, S. cerevisiae (AID 1887;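 active = GFP signal above the screen-wide mean plus 3 SD, that is over about 124.5% of the solvent control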;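 note: AGP1-GFP fusion strain of S. cerevisiae within a five-strain barcoded multiplex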); conditions: 3 h, at 10 µM, stronger effect = higher value
[6] = inhibitors of CD8+ T cell-vesicle binding, pilot screen, LFA-1/ICAM-1 modulator project, MLPCN validation set, flow cytometry (AID 2523;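 active = response below a set limit, under 55% cells CD8-positive and vesicle-bound, and CD8 cells' 90th-percentile brightness under 279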;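 for vesicle binding response: mean PE anti-B7-1 fluorescence of CD8+ cells relative to row control; 100% = QL9-loaded vesicles with DMSO vehicle in the same plate row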); conditions: 2C mouse CD8+ T cells, at 7 µM, stronger effect = lower value; double positive events: measured here: CD8+/vesicle+ event percentage
[7] = biological target: Integrin beta-1 (Homo sapiens) + Integrin alpha-4 (Homo sapiens) (UniProt P13612+P05556); assay: inhibition of HUTS-21 binding to VLA-4, pilot screen, VLA-4 allosteric modulator project, U937 cells, HUTS-21 mAb, flow cytometry, validation set (AID 2674); conditions: HUTS-21 LIBS mAb binding, at 6.7 µM, stronger effect = higher value, binding induced by LDV ligand;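 note: antibody binding induced by the VLA-4 ligand LDV present at three times its Kd; 0% = LDV ligand with antibody and no compound and 100% = antibody without LDV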
Chain of Integrin beta-1 (Homo sapiens) + Integrin alpha-4 (Homo sapiens) (P05556 whole entry, looked up): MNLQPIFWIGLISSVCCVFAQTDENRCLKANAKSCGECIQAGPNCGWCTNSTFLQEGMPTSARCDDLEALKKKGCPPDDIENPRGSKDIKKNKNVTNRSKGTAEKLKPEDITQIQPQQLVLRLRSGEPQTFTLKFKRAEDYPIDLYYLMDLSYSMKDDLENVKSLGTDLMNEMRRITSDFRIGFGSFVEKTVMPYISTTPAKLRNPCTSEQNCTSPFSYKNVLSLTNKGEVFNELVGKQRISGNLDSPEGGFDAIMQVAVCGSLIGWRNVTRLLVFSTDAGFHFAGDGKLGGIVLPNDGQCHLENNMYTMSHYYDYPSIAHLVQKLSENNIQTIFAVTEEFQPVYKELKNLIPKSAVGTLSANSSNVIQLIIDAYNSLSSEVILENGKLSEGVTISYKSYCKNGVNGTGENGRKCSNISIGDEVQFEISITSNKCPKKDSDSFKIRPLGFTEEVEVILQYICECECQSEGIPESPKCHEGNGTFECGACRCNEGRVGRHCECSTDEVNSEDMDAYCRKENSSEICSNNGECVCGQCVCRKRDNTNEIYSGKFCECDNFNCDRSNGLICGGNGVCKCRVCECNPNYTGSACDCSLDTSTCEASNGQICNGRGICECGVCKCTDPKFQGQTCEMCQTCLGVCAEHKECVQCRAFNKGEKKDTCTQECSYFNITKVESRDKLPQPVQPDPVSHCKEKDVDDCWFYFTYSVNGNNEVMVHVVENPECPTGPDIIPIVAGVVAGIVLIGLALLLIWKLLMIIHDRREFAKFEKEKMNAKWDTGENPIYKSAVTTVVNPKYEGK
Chain of Integrin beta-1 (Homo sapiens) + Integrin alpha-4 (Homo sapiens) (P13612 whole entry, looked up): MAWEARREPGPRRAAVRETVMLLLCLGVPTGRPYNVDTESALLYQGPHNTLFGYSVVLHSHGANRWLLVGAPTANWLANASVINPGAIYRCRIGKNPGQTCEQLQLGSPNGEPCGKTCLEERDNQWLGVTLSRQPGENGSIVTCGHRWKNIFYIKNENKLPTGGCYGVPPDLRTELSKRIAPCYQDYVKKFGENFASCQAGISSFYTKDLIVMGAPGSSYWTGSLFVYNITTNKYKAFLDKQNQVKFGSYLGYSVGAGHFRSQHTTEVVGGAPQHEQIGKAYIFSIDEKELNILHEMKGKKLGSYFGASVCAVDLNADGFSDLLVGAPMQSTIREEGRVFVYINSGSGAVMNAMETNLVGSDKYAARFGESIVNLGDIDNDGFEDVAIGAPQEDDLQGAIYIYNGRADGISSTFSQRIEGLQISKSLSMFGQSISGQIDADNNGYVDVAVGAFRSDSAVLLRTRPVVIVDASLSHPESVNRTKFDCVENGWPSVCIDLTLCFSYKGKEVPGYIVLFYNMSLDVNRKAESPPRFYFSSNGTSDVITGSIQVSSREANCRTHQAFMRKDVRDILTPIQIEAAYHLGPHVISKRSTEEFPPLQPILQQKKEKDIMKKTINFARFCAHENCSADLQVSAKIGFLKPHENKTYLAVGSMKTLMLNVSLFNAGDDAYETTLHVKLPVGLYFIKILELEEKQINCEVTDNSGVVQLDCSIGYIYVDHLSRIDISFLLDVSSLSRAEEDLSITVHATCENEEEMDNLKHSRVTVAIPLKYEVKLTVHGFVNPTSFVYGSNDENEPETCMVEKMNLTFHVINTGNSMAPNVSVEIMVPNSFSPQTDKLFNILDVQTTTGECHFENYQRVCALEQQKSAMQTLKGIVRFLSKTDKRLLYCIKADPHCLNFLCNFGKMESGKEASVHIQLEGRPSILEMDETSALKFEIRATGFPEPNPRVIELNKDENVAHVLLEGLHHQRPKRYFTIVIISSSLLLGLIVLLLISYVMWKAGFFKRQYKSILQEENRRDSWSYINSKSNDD

[8] = superoxide lowering in aged yeast cells, pilot screen, validation compound set (AID 2706;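 active = superoxide response below 65% of plate, a cut near 3 SD across the whole screen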;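 note: yeast exposed to compound for one week at 30 degrees C before staining; 100% = mean of all compound wells on the same plate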); conditions: S. cerevisiae aging, superoxide DHE fluorescence; at 10 µM; stronger effect = lower value
[9] = biological target: Beta-adrenergic receptor kinase 1 (Homo sapiens) (UniProt P25098); assay: GRK2 binders displacing RNA aptamer, biochemical, validation, human GRK2, bead flow cytometry (AID 488806;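 active = aptamer binding inhibition above 30%, about 3 SD of noise from non-fluorescent compounds; inactive = inhibition at or below 30%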); conditions: bead-bound GRK2, FAM-aptamer displacement, at 10 µM, stronger effect = higher value
Chain of Beta-adrenergic receptor kinase 1 (Homo sapiens) (P25098 whole entry, looked up): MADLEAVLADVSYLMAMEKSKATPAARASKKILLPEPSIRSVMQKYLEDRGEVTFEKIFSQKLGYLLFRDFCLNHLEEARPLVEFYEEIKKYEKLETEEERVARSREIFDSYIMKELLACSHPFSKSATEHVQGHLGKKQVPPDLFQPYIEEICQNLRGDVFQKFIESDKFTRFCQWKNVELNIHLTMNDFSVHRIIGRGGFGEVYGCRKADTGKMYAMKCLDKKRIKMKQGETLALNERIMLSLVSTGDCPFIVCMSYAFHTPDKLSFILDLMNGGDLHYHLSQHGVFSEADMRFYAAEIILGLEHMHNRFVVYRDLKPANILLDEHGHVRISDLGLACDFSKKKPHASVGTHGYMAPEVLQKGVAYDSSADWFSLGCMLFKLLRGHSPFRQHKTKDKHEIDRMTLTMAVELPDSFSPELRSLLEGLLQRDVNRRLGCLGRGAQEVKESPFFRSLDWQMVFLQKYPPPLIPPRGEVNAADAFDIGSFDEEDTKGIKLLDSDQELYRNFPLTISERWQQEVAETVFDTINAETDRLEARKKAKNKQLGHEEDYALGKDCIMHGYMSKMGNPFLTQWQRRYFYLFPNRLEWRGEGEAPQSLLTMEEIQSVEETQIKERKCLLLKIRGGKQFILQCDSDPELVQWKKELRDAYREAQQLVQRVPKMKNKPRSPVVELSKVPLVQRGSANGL

[10] = biological target: Beta-2 adrenergic receptor (Homo sapiens) (UniProt P07550); assay: beta2AR agonists driving receptor internalization, pilot screen, cell-based, FAP fluorogen, flow cytometry, validation set (AID 504459;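 active = percent response above 42, roughly 3 SD of non-fluorescent test compounds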;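 note: agonist-driven loss of surface beta2AR via internalization measured by FAP dye flow cytometry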); conditions: Am2.2-beta2AR cells, FAP surface receptor flow cytometry; at 10 µM; stronger effect = higher value
Chain of Beta-2 adrenergic receptor (Homo sapiens) (P07550 whole entry, looked up): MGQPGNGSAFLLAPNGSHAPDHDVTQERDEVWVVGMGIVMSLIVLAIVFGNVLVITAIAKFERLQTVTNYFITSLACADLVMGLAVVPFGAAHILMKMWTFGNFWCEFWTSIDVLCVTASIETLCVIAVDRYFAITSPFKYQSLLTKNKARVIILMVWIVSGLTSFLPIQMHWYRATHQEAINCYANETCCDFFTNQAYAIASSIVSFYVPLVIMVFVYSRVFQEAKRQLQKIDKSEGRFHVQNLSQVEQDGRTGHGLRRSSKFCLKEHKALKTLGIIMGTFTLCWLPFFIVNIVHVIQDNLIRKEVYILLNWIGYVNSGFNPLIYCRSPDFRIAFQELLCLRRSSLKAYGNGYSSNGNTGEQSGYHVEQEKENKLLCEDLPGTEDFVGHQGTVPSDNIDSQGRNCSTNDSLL

[11] = biological target: AP-2 complex subunit beta (Homo sapiens) (UniProt P63010); assay: inhibitors of arrestin peptide binding to AP2, pilot screen, biochemical, validation set, GST-AP2 beads, flow cytometry (AID 504541;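 active = inhibition above 54%, about 3 SD of non-fluorescent compounds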;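 note: AP2 carries R879A mutation and is captured from E. coli lysate; bead-bound FITC arrestin peptide fluorescence measuring arrestin peptide binding to AP2; 0% = DMSO wells and 100% = excess unlabeled arrestin peptide control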); conditions: FITC arrestin peptide, at 10 µM, stronger effect = higher value, AP2 beta2 appendage fragment, R879A mutant
Chain of AP-2 complex subunit beta (Homo sapiens) (P63010 whole entry, looked up, the tested form may be a part, one chain of several): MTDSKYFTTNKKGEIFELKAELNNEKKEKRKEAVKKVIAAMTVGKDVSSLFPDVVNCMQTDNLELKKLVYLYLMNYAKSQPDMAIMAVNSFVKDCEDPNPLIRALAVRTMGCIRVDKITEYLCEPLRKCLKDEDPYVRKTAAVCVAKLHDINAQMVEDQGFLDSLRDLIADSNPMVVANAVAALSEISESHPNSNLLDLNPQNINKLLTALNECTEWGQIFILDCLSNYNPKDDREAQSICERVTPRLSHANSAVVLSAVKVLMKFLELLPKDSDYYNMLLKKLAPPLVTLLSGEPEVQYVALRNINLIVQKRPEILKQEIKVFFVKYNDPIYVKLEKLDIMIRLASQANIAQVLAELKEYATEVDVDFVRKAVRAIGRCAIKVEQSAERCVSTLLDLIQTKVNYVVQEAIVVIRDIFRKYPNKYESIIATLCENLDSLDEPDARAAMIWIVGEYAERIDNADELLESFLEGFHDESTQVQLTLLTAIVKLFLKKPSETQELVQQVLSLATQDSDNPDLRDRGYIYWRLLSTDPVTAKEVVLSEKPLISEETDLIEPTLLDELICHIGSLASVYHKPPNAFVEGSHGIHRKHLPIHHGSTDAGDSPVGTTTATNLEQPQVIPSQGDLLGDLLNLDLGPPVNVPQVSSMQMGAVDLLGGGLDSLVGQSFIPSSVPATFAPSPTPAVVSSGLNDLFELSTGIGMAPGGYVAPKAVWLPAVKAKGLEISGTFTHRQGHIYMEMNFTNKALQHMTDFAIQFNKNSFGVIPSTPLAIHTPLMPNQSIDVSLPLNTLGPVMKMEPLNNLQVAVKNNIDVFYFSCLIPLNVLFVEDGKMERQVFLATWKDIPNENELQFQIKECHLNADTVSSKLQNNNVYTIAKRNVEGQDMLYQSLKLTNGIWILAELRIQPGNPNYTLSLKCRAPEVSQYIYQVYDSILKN

[12] = yeast V-ATPase proton transport modulators, S. cerevisiae, pHLuorin, HTS validation (AID 504600; in the data active = response above about 15%;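 note: plate controls were DMSO for no effect and reference compound for full effect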); conditions: S. cerevisiae pHLuorin cytosolic pH, at 10 µM, stronger effect = higher value
[13] = test system: anti-desmoglein-3 scFv antibody binding to human DSG3; assay: inhibitors of anti-DSG3 scFv binding to DSG3, pilot screen, biochemical, validation compound set, bead-based, flow cytometry (AID 588368;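 active = binding below the plate cutoff, the plate median minus 3 SD, with a reading above zero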;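 note: signal is the median channel fluorescence of bead-bound GFP antibody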); conditions: Protein G beads, DSG3-Fc, scFv-GFP binding, at 10 µM, stronger effect = lower value
[14] = inhibitors of fungal efflux pumps CDR1, CDR2, MDR1, pilot screen, validation compound set, multiplex, phenotypic (AID 588506;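 active = efflux inhibition above 0.42, the validation set average plus 4 SD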;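 note: Nile Red retained in cells so higher fluorescence means more efflux inhibition; 0 = negative control wells and 1 = enniatin B 25 µM full block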); conditions: S. cerevisiae pump-expressing triplex, Nile Red efflux flow cytometry; at 10 µM; stronger effect = higher value; the pumps come from Candida albicans
[15] = biological target: ATP-binding cassette sub-family B member 6 (Homo sapiens) (UniProt Q9NP58); assay: ABCB6 transporter inhibitors, pilot screen, K562-ABCB6 cells, flow cytometry, validation set (AID 588550;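 active = inhibition above the screen-wide mean plus 3 SD, about 51%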;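 note: 0% = DMSO wells and 100% = benzethonium chloride 70 µM positive control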); conditions: K562-ABCB6 porphyrin accumulation, 1 h, at 10 µM, stronger effect = higher value
Chain of ATP-binding cassette sub-family B member 6 (Homo sapiens) (Q9NP58 whole entry, looked up): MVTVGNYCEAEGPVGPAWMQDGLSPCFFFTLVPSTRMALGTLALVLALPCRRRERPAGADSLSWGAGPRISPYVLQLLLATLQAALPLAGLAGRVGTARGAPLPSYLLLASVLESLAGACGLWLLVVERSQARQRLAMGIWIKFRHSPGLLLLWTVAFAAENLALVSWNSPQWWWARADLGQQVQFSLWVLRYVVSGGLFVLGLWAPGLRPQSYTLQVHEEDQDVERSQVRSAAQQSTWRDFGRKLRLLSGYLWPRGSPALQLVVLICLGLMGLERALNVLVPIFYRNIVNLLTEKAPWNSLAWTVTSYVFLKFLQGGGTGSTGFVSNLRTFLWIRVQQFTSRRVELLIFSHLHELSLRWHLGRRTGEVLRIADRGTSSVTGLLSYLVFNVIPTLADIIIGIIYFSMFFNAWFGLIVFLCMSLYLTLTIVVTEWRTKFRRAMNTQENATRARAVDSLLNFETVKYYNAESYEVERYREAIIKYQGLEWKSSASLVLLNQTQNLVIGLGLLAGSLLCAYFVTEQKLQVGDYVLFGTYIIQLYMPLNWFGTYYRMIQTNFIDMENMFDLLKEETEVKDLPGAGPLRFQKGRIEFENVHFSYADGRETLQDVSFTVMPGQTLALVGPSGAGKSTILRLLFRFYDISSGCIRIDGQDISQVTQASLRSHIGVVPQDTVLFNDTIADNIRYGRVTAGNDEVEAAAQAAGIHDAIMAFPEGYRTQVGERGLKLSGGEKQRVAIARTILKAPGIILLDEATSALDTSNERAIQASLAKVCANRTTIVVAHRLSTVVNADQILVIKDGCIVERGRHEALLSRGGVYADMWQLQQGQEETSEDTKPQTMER

[16] = promoters of myeloid differentiation in arrested cells, primary screen, cell-based, GFP/MAC1 double positive, flow cytometry, validation set (AID 588685;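 active = differentiation response of at least 50%, scaled between solvent and reference control, from cells with both markers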;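 note: compound exposure lasts four days before antibody staining and flow analysis; 0% = DMSO wells and 100% = 5 µM fulvestrant positive control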); conditions: ER-HoxA9 marrow cells, stronger effect = higher value, normalized: vehicle 0, fulvestrant 100

Compound | percent of DMSO control GFP [1] | GFP response vs DMSO [2] | percent response of DMSO control [3] | GFP response vs DMSO [4] | GFP response, % of DMSO [5] | double positive events [6] | vesicle binding response [6] | inhibition [7] | superoxide response (% of plate) [8] | aptamer binding inhibition [9] | response [10] | inhibition [11] | response [12] | binding (% of control) [13] | efflux inhibition (fraction of control) [14] | inhibition [15] | differentiation response [16]
O=C(CCc1ccccc1)Nc1ccccc1C(F)(F)F | 103% (inactive) | 105% (inactive) | 107% (inactive) | 94.7% (inactive) | 103% (inactive) | 64.1% | 240% (inactive) | 2.66% (inactive) | 96.3% (inactive) | 1% (inactive) | -5.39% (inactive) | -5.17% (inactive) | 2.37% (inactive) | 100% (inactive) | 0.18 (inactive) | -2% (inactive) | 0.24% (inactive)
c1ccc(CN(CC2=NCCN2)c2ccccc2)cc1 | 87.8% (inactive) | 138% (inactive) | 101% (inactive) | 78.7% (inactive) | 84.3% (inactive) | 64.5% and 68.1% | 273% (inactive) and 176% (inactive) | -56.6% (inactive) and -2.27% (inactive) | 93.5% (inactive) and 98.7% (inactive) | 1% (inactive) and 2% (inactive) | 7.43% (inactive) and -2.34% (inactive) | 0.2% (inactive) and -12.4% (inactive) | -4.75% (inactive) and 1.48% (inactive) | 111% (inactive) and 102% (inactive) | -0.35 (inactive) and -0.31 (inactive) | -5% (inactive) and 12% (inactive) | 15.6% (inactive) and -8.19% (inactive)
NCCc1cnc[nH]1 | 89.8% (inactive) and 102% (inactive) | 129% (inactive) and 104% (inactive) | 101% (inactive) and 102% (inactive) | 78.7% (inactive) and 113% (inactive) | 84.5% (inactive) and 117% (inactive) | 55.6% and 61.9% | 192% (inactive) and 166% (inactive) | -33.3% (inactive) and -35.2% (inactive) | 105% (inactive) and 109% (inactive) | 3% (inactive) and 0% (inactive) | -15.1% (inactive) and -30.5% (inactive) | -4.51% (inactive) and -1.77% (inactive) | 25.1% (active) and 47.3% (active) | 105% (inactive) and 106% (inactive) | 0.09 (inactive) and 0.04 (inactive) | 5% (inactive) and -3% (inactive) | -5.73% (inactive) and -4.99% (inactive)
CCCCOc1cc(C(=O)NCCN(CC)CC)c2ccccc2n1 | 94.8% (inactive) | 128% (inactive) | 106% (inactive) | 79.8% (inactive) | 92.8% (inactive) | 48.4% and 71.1% | 187% (inactive) and 185% (inactive) | 13.8% (inactive) and 14.2% (inactive) | 88.6% (inactive) and 105% (inactive) | -2% (inactive) and -3% (inactive) | -3.62% (inactive) | -5.17% (inactive) and -1.67% (inactive) | -31% (inactive) and -1.46% (inactive) | 145% (inactive) and 101% (inactive) | 0.03 (inactive) and 0.09 (inactive) | 11% (inactive) and 10% (inactive) | 7.87% (inactive) and 9.01% (inactive)
CCN(CC)CC(=O)Nc1c(C)cccc1C | 106% (inactive) and 100% (inactive) | 109% (inactive) and 94.1% (inactive) | 101% (inactive) and 109% (inactive) | 105% (inactive) and 98.2% (inactive) | 107% (inactive) and 105% (inactive) | 65.6% and 64.5% | 12800% (inactive) | 6.4% (inactive) and 0.94% (inactive) | 87.6% (inactive) and 113% (inactive) | 5% (inactive) and 0% (inactive) | -4.24% (inactive) and -9.06% (inactive) | -9.42% (inactive) and -7.53% (inactive) | -5.61% (inactive) and -5.05% (inactive) | 94.5% (inactive) and 99.9% (inactive) | 0.05 (inactive) and -0.1 (inactive) | 10% (inactive) and 7% (inactive) | -8.8% (inactive) and -15.2% (inactive)
Cc1cc(=O)[nH]c(=S)[nH]1 | 97% (inactive) | 109% (inactive) | 106% (inactive) | 79.2% (inactive) | 96.6% (inactive) | 64.4% | 223% (inactive) | 12.3% (inactive) | 113% (inactive) | -9% (inactive) | -11.1% (inactive) | -0.05% (inactive) | 0.42% (inactive) | 104% (inactive) | 0.12 (inactive) | 12% (inactive) | 0.82% (inactive)
O=C1C(O)CC2c3ccccc3CC3(CCCC3)N12 (stereo not drawn) | 100% (inactive) | 104% (inactive) | 105% (inactive) | 114% (inactive) | 100% (inactive) | 61.4% | 247% (inactive) | -0.43% (inactive) | 106% (inactive) | 1% (inactive) | 48% (active) | -6.78% (inactive) | 0.88% (inactive) | 99.9% (inactive) | 0.08 (inactive) | -110% (inactive) | -18.4% (inactive)
Cn1c(=O)c2c(ncn2CCO)n(C)c1=O | 102% (inactive) | 112% (inactive) | 116% (inactive) | 88.6% (inactive) | 101% (inactive) | 63.6% | 250% (inactive) | -32.3% (inactive) | 98.5% (inactive) | -2% (inactive) | 15.1% (inactive) | -1.93% (inactive) | 0.08% (inactive) | 106% (inactive) | -0.17 (inactive) | 6% (inactive) | 1.64% (inactive)
Cc1nnc(SCC2=C(C(=O)O)N3C(=O)[C@@H](NC(=O)Cn4cnnn4)[C@H]3SC2)s1 | 100% (inactive) | 104% (inactive) | 100% (inactive) | 114% (inactive) | 112% (inactive) | 61.6% | 282% (inactive) | 15.9% (inactive) | 98.1% (inactive) | -1% (inactive) | -26.4% (inactive) | 6.15% (inactive) | -5.74% (inactive) | 93.4% (inactive) | -0.13 (inactive) | 1% (inactive) | -7.94% (inactive)
